Here are results for 40 molecules from PubChem BioAssay (Tox21).

Structures are written as SMILES. Unmarked numbers belong to inactive results. A call without a number means that no potency is given here. Calls of active or inactive are those of the source. Calls come from the whole dose curve.
Potency is the fitted concentration of half-maximal effect.

The target in this test is Acetylcholinesterase (Homo sapiens) (UniProt P22303). The test can be described thus: Acetylcholinesterase (AChE) small molecule antagonists: enzyme-based qHTS assay (AID 1347397). Note: nearly all actives have a fitted effect of over 55% in size. Particulars: Potency: AChE enzyme activity inhibition; outcome: AChE enzyme activity inhibition; series mostly up to 115 µM. Summed up: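 Enzyme inhibition was scored from DTNB-detected thiocholine formed by recombinant human AChE acting on acetylthiocholine. The 30 min compound preincubation and 10 min substrate reaction were both run at room temperature, with DMSO as vehicle control.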
Acetylcholinesterase (Homo sapiens), sequence (P22303 whole entry, looked up): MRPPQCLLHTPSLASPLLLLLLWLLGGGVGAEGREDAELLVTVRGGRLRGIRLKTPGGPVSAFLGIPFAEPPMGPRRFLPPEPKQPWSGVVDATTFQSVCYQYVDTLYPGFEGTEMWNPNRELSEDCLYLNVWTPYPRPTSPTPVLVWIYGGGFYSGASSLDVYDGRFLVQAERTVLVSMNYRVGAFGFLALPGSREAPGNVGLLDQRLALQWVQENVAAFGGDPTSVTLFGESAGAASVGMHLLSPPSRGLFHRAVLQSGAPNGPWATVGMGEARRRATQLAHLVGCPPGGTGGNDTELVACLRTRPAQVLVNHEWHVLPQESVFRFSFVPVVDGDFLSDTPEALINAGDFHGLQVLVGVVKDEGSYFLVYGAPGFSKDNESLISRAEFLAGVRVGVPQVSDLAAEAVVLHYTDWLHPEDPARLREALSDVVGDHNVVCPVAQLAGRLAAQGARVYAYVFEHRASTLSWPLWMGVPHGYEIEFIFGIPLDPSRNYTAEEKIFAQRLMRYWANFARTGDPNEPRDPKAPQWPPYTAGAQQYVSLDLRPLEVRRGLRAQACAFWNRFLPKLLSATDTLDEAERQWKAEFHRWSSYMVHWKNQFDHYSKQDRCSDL
A general note: qHTS replaces the single test concentration by a dilution series.
Turning to `O=C(Nc1cccc(C2=NCCN2)c1)Nc1cccc(C2=NCCN2)c1`, the Potency is 10.7 µM (active).

Turning to `CO[Si](OC)(OC)OC`, the Potency entry is “inactive”.

As to `CC(C)=NNC(N)=S`, the Potency entry is “inactive”.

Regarding `CC1(C)C2=CCCC(C)(C)[C@]23CC[C@H]1C3`, the Potency result was “inactive”.

Regarding `Cc1c[nH]c2ccccc12`, the Potency entry was “inactive”.

In the case of `CCOc1nc(F)cc2nc(S(=O)(=O)Nc3c(Cl)cccc3C(=O)OC)nn12`, the Potency entry was “inactive”.

With `Cc1occc(=O)c1O`, the Potency result was “inactive”.

For `NC(CO)(CO)CO`, the molecule was classed as inactive.

On to `CCNC(=O)/C=C/c1cccc(Br)c1`, for which the Potency result is “inactive”.

On to `Oc1ccc(Cc2ccccc2)cc1`, for which the Potency result is “inactive”.

Turning to `CCCCCCCCCCCCCC(=O)O`, the Potency entry is “inactive”.

As to `C=CC(=O)OCCCCCCOC(=O)C=C`, the Potency result is “inactive”.

On to `CCCCNS(=O)(=O)c1ccccc1`, for which the Potency result is “inactive”.

In the case of `CSc1ccc(Cl)cc1`, the Potency entry is “inactive”.

Consider `CC(=O)[C@@]1(O)CC[C@H]2[C@@H]3C[C@H](C)C4=CC(=O)CC[C@]4(C)[C@H]3CC[C@@]21C`, for which the Potency result is “inactive”.

As to `CCN[C@H]1CN(CCCOC)S(=O)(=O)c2sc(S(N)(=O)=O)cc21`, the Potency result was “inactive”.

As for `O=C(O)CC(C(=O)O)C(CC(=O)O)C(=O)O` (stereo not given), the Potency result is “inactive”.

`CCCCCCCCCOC(=O)CCCCC(=O)OCCCCCCC`: the Potency result is “inactive”.

`O=C(O)c1cccc(O)c1`: the Potency result was “inactive”.

With `CC(C)CC(=O)CC(C)CC(C)C` (stereo not given), the Potency result is “inactive”.

As to `NC(Cc1c[nH]c2ccccc12)C(=O)O` (stereo not given), the Potency result was “inactive”.

Take `CCCCOCCOCCSC#N`: the Potency result was “inactive”.

In the case of `ONc1ccccc1`, the Potency entry was “inactive”.

`COc1ccc(CCC(C)=O)cc1`: the Potency entry was “inactive”.

On to `CCCCCCOC(=O)C(C)C`, for which the Potency entry is “inactive”.

Regarding `C=CC(=O)CCCCC`, the Potency result is “inactive”.

Regarding `c1ccc2c(c1)-c1cccc3c1c-2cc1ccccc13`, the Potency entry was “inactive”.

Turning to `Nc1c[n+](N2CCOCC2)no1`, the Potency entry is “inactive”.

As to `NC(=O)NC(N)=O`, the Potency result is “inactive”.

With `CC(=O)Oc1cccc2c1C(=O)c1c(OC(C)=O)cc(C(=O)O)cc1C2=O`, the Potency entry is “inactive”.

In the case of `Cc1ccc(-c2ccccc2C#N)cc1`, the Potency result is “inactive”.

Take `O=C(O)Cc1ccccc1Oc1ccc(Cl)cc1Cl`: the Potency entry was “inactive”.

As to `CCOCCOCCO`, the Potency result was “inactive”.

On to `Cc1cccc(C(=O)O)c1O`, for which the Potency result was “inactive”.

As for `CCCSSCCC`, the Potency entry was “inactive”.

Turning to `CN1Cc2cc(C(=O)N3CCC(C4CCNCC4)CC3)ccc2NC(CC(=O)O)C1=O` (stereo not given), the Potency entry is “inactive”.

For the molecule `CC(=O)OCc1ccc2c(c1)OCO2`, the Potency entry is “inactive”.

Regarding `O=C(Nc1ncc([N+](=O)[O-])s1)c1cccs1`, the Potency result is “inactive”.

Consider `O=C(O)CN(CCCN(CC(=O)O)CC(=O)O)CC(=O)O`, for which the activity change, negative = inhibition is 4.89% [at 23.6 µM].

On to `CCO[Si](CCCN)(OCC)OCC`, for which the Potency entry is “inactive”.
